The record followed here is PubChem BioAssay AID1813 (Broad Institute, 2009).

Molecules are shown by their SMILES. Out of some 300,000 compounds screened, about 2,500 (0.83%) were called active. Shown is part of a subset that was picked to be rich in actives. A number with no mark means an inactive call. No stated cut-off is given here; in the data, active means inhibition above about 60%; inconclusive means no clear call, values can overlap the other calls; inactive means below that.

The nature of the experiment: 5' untranslated region of α-synuclein, MLPCN primary screen (AID 1813).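 Further: H4 neuroglioblastoma cells stably carrying SNCA 5'UTR luciferase fusion; 0% = DMSO wells and 100% = positive control.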 The following applies: alpha-synuclein 5'UTR reporter, inhibitor activity; hits give high values; tested at 7.5 µM.
The term inhibition denotes the relative decrease from the control value, in per cent. Regarding `Cc1cccnc1NC(=O)c1cccc(S(=O)(=O)N2CCN(c3ccc(F)cc3)CC2)c1`, the inhibition is 26.9%.

As for `Cc1ccc(-n2c(O)c(C=Nc3ccc(S(=O)(=O)Nc4ncccn4)cc3)c3ccccc3c2=O)cc1C`, the inhibition is 13.1%.

For `Cc1cc(C(=O)N/N=C/c2cc([N+](=O)[O-])cc(C)c2O)n[nH]1`, the inhibition was -3%.

Consider `O=C(NCCOc1cccnc1)c1ccc(OC2CCN(Cc3ccccn3)CC2)cc1`, for which the inhibition is 95.3% (active).

For the compound `CC12CCC(C(=O)N(c3cccc(Cl)c3)C1=O)C2(C)C` (stereo unspecified), the inhibition was 15.6%.

For the compound `CCCc1nc(N2CCN(C)CC2)c2sc(=S)n(-c3ccccc3)c2n1`, the inhibition is 2.12%.

As to `CCC(C(=O)OC)n1cnc2c(oc3ccccc32)c1=O` (stereo unspecified), the inhibition was 16.1%.

On to `CC(=O)c1ccc(S(=O)(=O)N2CCN(C(=O)/C=C/c3ccc4ccccc4n3)CC2)cc1`, for which the inhibition was 62.4% (active).

As to `CCc1nc2cccnc2n1-c1ccc(C(=O)O)cc1`, the inhibition was -14.6%.

Consider `O=S(=O)(c1ccc(Br)cc1)N1CCC(c2nc3ccccc3[nH]2)CC1`, for which the inhibition is 78.3% (active).

Consider `CCC1=C(OC(=O)N(CC)CC)N2C(=O)OC(=NCCc3c[nH]c4ccccc34)[C@]2(C)[C@H]2C1=CC[C@H]1C(=O)N(CC)C(=O)[C@H]12`, for which the inhibition was -3.3%.

As to `CCOC(=O)C1=C(C)Nc2nc3ccccc3n2C1c1cccs1` (stereo unspecified), the inhibition is 31.1%.

Regarding `CCOC(=O)c1ccc(NNC(C)=O)c([N+](=O)[O-])c1`, the inhibition was -28%.

Regarding `CC(C)CC[n+]1ccn(C2=C([O-])c3ccccc3C(=O)/C2=N\S(=O)(=O)c2ccccc2)c1`, the inhibition is -27.8%.

For `CC(C)[C@H](NC(=O)N1CCn2c1nc1ccccc12)C(=O)NC1CC1`, the inhibition was -11.1%.

For `C=CCOc1ccc(/C=C/C(=O)OCC(=O)NC(C)c2ccc(F)cc2)cc1` (stereo unspecified), the inhibition is 5.96%.

`O=C(COC(=O)Cn1[nH]c(=O)c2ccccc2c1=O)Nc1c(Cl)cccc1C(F)(F)F`: the inhibition was 4.65%.

Take `COc1ccc(C)cc1N(CC(=O)N1CCCC1)S(=O)(=O)c1ccccc1`: the inhibition was -6.96%.

With `CCN(CC)c1ccc(/C=N/NC(=O)c2cnccn2)c(O)c1`, the inhibition was 72.3% (active).

`CCOc1ccc2nc(NC(=O)c3cc([N+](=O)[O-])ccc3N3CCOCC3)sc2c1`: the inhibition was 1.05%.

`CCn1c(=O)c(C(=O)NCc2ccc3c(c2)OCO3)c(O)c2ccccc21`: the inhibition was 11.8%.

Turning to `Cc1cc(N/N=C\c2ccc(Br)cc2)nc(-n2nc(C)cc2C)n1`, the inhibition is 25%.

As for `CSc1cc(C)n(-c2ccccc2C)c(=S)c1C(C)=O`, the inhibition was -18%.

As for `CN(c1ccc2nc3ccccc3c(=O)n2n1)C1CCCCC1`, the inhibition is 119% (active).

Turning to `O=C(N[C@@H](Cc1ccccc1)C(=O)OCc1ccccc1)c1nc[nH]c1C(=O)NC1CCNCC1`, the inhibition is -8.61%.

With `OCCCNc1nccc(-c2cc(Nc3cccc(Cl)c3)ncn2)n1`, the inhibition was 73.3% (active).

On to `COc1cccc(Oc2ccc(N)cc2)c1`, for which the inhibition was 5.65%.

Consider `CCO[C@H]1OC(C(=O)N2CCN(Cc3ccccc3)CC2)=C[C@@H](c2cn(C(C)=O)c3ccccc23)[C@@H]1CCCO`, for which the inhibition is 14.2%.

Take `COc1ccccc1/C=N/Nc1nc(C)c(C(C)=O)s1`: the inhibition was -154%.

Take `CC(C)(C)c1ccc(OC2=CS(=O)(=O)c3ccccc32)cc1`: the inhibition was -110%.

Turning to `CN(C)CCCN(C(=O)c1ccc(S(=O)(=O)N2CCCc3ccccc32)cc1)c1nc2ccc(F)cc2s1`, the inhibition was 74.2% (active).

Turning to `CC(=O)c1ccc(S(=O)(=O)N2CCN(c3nc4c(C)c(C)ccc4cc3C#N)CC2)cc1`, the inhibition is 15.2%.

As to `CC(Sc1nnc(COc2ccccc2)n1-c1ccccc1)C(=O)O` (stereo unspecified), the inhibition was -1.97%.

Take `Cc1ccc(CNC(=O)c2ccc3c(c2)S(=O)(=O)c2ccccc2C3=O)cc1`: the inhibition was 5.46%.

Take `CN1C(=O)/C(=C/c2ccc(C(=O)NC3CCCC3)cc2)Oc2ccccc21`: the inhibition was -48%.

With `COc1ccccc1OC(C)C(=O)Nc1ccc(S(=O)(=O)Nc2nccs2)cc1` (stereo unspecified), the inhibition is 8.93%.

As for `Cc1ccccc1/[N+]([O-])=C/c1ccncc1`, the inhibition was 5.11%.

For `COc1ccc2nc(N3CCCC(O)C3)c(C#N)cc2c1` (stereo unspecified), the inhibition is -114%.

As for `COc1cc(NC(=O)C2=C(C)OCCS2)c(Cl)cc1C(=O)NCCN1CCN(C)CC1`, the inhibition was -14%.

Take `COc1c(C)c2c(c(O)c1C/C=C(\C)CCC(=O)O)C(=O)OC2`: the inhibition is 76.6% (active).

For the compound `O=C(NCC(=O)N(c1ccccc1)C(C(=O)NCC1CCCO1)c1ccccc1)c1cccs1` (stereo unspecified), the inhibition is 15.4%.

For `COc1ccc(S(=O)(=O)N(C)CC(=O)NCCCN2CCOCC2)cc1Cl`, the inhibition is 6.18%.

For `CCCCN(C)CCC(=O)Nc1ccc(Cl)cc1`, the inhibition is -18.3%.

With `O=C(c1ccc(Cl)cc1)N1N=C(c2ccccn2)CC1(O)C(F)(F)F` (stereo unspecified), the inhibition is 68.6% (active).

Regarding `C/C(=N\NC(=O)Cc1ccc(F)cc1)c1ccc(F)cc1`, the inhibition was 20.6%.

Consider `COc1ccc2c(c1)CCNC2Cc1ccc(OC)c(O)c1` (stereo unspecified), for which the inhibition was 11.8%.

In the case of `CCOc1cc(N2CCOCC2)c(OCC)cc1NC(=O)COc1cccc2cccnc12`, the inhibition was 88.8% (active).

On to `CC12CCC(C(=O)N(NC(=O)c3ccccc3O)C1=O)C2(C)C` (stereo unspecified), for which the inhibition was 67.6% (active).

In the case of `COc1ccc(CC(=O)N/N=C(\C)c2ccccn2)cc1`, the inhibition was 77.7% (active).

Turning to `CCCNC(=O)N1CCN(C(=O)NCCC)CC1`, the inhibition was 8.45%.

Regarding `CCCCCN(C(=O)NC(=O)Nc1cccc(C)c1C)S(C)(=O)=O`, the inhibition is -23.1%.

As to `C(=N\Nc1ccc2ccccc2n1)/c1ccc2c(c1)OCO2`, the inhibition is 88.2% (active).

In the case of `Cc1nn(C)c(C)c1CN(C(=O)CCc1nnc(Cc2c[nH]c3ccccc23)o1)C(C)C`, the inhibition is 13.9%.

For the compound `CCOc1cc2[nH]c(=S)n(Cc3ccc(C(=O)N4CCN(C)CC4)cc3)c(=O)c2cc1OCC`, the inhibition is 86.1% (active).

For the compound `COc1ccc(-c2cn3ccsc3n2)cc1`, the inhibition was -105%.

`Oc1ccc(/C=N/Nc2ccc(C(F)(F)F)cn2)cc1O`: the inhibition is -195%.

`Cc1cc(Oc2ccc(Cl)cc2)nc(SCC(=O)c2ccccc2)n1`: the inhibition is 27.8%.

Regarding `O=C(c1ccc(OC2CCN(C/C=C/c3ccc(F)cc3)CC2)cc1)N1CCCCC1`, the inhibition is -17.6%.

On to `Nc1nonc1-n1nnc(C(=O)N/N=C/c2ccccc2O)c1CN1CCCC1`, for which the inhibition was 14.3%.

For the compound `CCOc1ccc2c(c1)c(=O)c(S(=O)(=O)c1ccc(C)cc1)cn2CC`, the inhibition was 13%.

For `CC(=O)Cc1nsc(NC(=O)c2ccc(Cl)cc2Cl)n1`, the inhibition is -9.27%.

`Brc1ccc2nc(N3CCCC3)sc2c1`: the inhibition is -105%.

In the case of `Cc1ccc(C(=O)O)cc1NC(=O)c1ccc(Cn2nc(C)c(Cl)c2C)o1`, the inhibition was -17.2%.

With `COc1ccc(S(=O)(=O)N2CCC(C(=O)NCCC(=O)NCc3cccc(OC)c3)CC2)cc1`, the inhibition was 11.4%.

`Cc1ccccc1NC(=O)CCNS(=O)(=O)c1ccc2[nH]c(=O)oc2c1`: the inhibition was 6.01%.

`CCOC(=O)C1=C(c2ccc(OC)cc2)C(=O)c2ccccc2C1=O`: the inhibition is -17.2%.

In the case of `Cc1ccc(CS(=O)(=O)c2ncc(Cl)c(C(=O)Nc3nnc(C)s3)n2)cc1`, the inhibition was -37.4%.

For `Cc1ccc(-c2nc(-c3ccncc3)no2)c(C)c1`, the inhibition was -108%.

On to `COC(=O)Cc1[nH]n(-c2nc3ccccc3s2)c(=O)c1C(C)=Nc1ccc(OC)cc1`, for which the inhibition is 68.9% (active).

Regarding `CC(C)CN(C(=O)c1ccc2c(c1)OCO2)C1CCS(=O)(=O)C1` (stereo unspecified), the inhibition was -8.68%.

Consider `COCCC(=O)N1CCC(Oc2ccc(C(=O)NCc3ccon3)cc2)CC1`, for which the inhibition was -4.68%.

On to `CCCCCc1ccc(-c2ccc(OCC)cc2)nc1`, for which the inhibition was 79.7% (active).

In the case of `COc1ccc2c(C(=O)c3ccc(C)cc3)n(CCC(N)=O)[n+]([O-])c2c1`, the inhibition was -21.1%.

On to `CCCc1cc(=O)[nH]c(SCC(=O)c2cc(C)n(CCC)c2C)n1`, for which the inhibition is 23.4%.

Take `Cc1nc2ccccc2c(=O)n1-c1ccc(F)c(NC(=O)c2cccs2)c1`: the inhibition was 9.3%.

For the compound `Cc1cn(C2C=CC(CO)O2)c(=O)[nH]c1=O` (stereo unspecified), the inhibition was -0.0254%.

Take `O=C(CN1C(=O)c2ccccc2S1(=O)=O)NC1CCCCC1`: the inhibition was 6.72%.

Take `Cc1cccc(N2CCN(S(=O)(=O)c3ccc4[nH]c(=O)c(=O)[nH]c4c3)CC2C)c1` (stereo unspecified): the inhibition is 3.92%.

In the case of `Cc1nc(-c2nnc(SCC(=O)Nc3cc(C(F)(F)F)cc(C(F)(F)F)c3)n2C)cs1`, the inhibition was 15.6%.

As for `CC1(c2ccc(Cl)cc2)NC(=O)N(CC(=O)c2ccc3c(c2)OCO3)C1=O` (stereo unspecified), the inhibition is -7.93%.

With `CN1c2ccc(C=O)c3c(C=O)ccc(c23)N(C)C1(C)C`, the inhibition was 67% (active).

For the compound `O=C(NN1C(=O)C2C(C1=O)C1C=CC2C12CC2)c1ccccc1Cl` (stereo unspecified), the inhibition was 12.2%.

On to `O=S(=O)(c1ccc(-c2ccccc2)cc1)N1CCCC1`, for which the inhibition is 1.66%.

For `CN(CC(=O)NCc1ccncc1)S(=O)(=O)c1ccc(Br)cc1`, the inhibition is -15.9%.

As to `Cc1ccc(Cl)cc1NC(=O)c1ccccn1`, the inhibition was -44%.

As for `Cc1cc(OCc2ccc(C(=O)Nc3ccc(C(=O)O)cc3)o2)ccc1Cl`, the inhibition was 32.2%.

For `CCCCn1ccnc1C(=O)c1cccc(S(=O)(=O)N2c3ccccc3CC2C)c1` (stereo unspecified), the inhibition is 4.82%.

Take `Cc1ccc(C(NC(=O)N2CCCC2)C(Cl)(Cl)Cl)cc1F` (stereo unspecified): the inhibition was 25.2%.

On to `Cc1ccc(C(C)C)c(OCc2nnc(SCC(=O)Nc3nccs3)n2C)c1`, for which the inhibition is -2.72%.

For the compound `COc1ccc(/C=C2\SC(=S)N(CCC(=O)Nc3ccccn3)C2=O)cc1OC`, the inhibition is 28.8%.

Consider `Cc1c(C(=O)N2CCCc3ccccc32)oc2ccccc12`, for which the inhibition was -96.2%.

With `COc1cc(SC)ccc1C(=O)Nc1cc(C)ccn1`, the inhibition was -8.42%.

Take `Cc1ccccc1NCC(=O)N/N=C\c1ccc([N+](=O)[O-])s1`: the inhibition is -43.2%.

For `COc1ccccc1N=Cc1c(O)c2ccccc2oc1=O`, the inhibition is 3.79%.

Consider `C/C(CC(=O)Nc1ccc(N(C)C)cc1)=N\NC(=O)c1ccccc1F`, for which the inhibition was -40.2%.

For the compound `CC1(C)OC(=O)N2CCc3ccccc3C21C` (stereo unspecified), the inhibition was -10.7%.
